Compounds without any hit were thinned out: in the full panel of roughly 79,000, 15% have a hit. Activity calls are given as the source filed them. Cut-off read from the data, not from the text of the source: active = growth inhibition above about 70%; inactive = the rest.
How the values were obtained:
[1] = NCI Yeast Anticancer Drug Screen. Data for the rad52 strain (AID 147);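 note: 0% = growth of vehicle-treated control cultures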; details: S. cerevisiae rad52 mutant growth inhibition, active compounds read high
Method in brief: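 The repair-mutant yeast strain was incubated with compounds, then growth was read and inhibition derived relative to vehicle.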

[2] = NCI Yeast Anticancer Drug Screen. Data for the wt1 strain (AID 149);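 note: 0% = growth of vehicle-treated wt1 cultures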; details: S. cerevisiae wt1 strain (SPY 50644) growth inhibition, active compounds read high
Method in brief: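 Yeast wt1 strain exposed to compounds; growth inhibition measured relative to vehicle-treated controls.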

[3] = NCI Yeast Anticancer Drug Screen. Data for the rad50EPP+ strain (AID 151);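 note: 0% = growth of vehicle-treated control cultures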; details: S. cerevisiae rad50 mutant strain, active compounds read high
Method in brief: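 Vehicle-normalised growth inhibition; rad50EPP+ yeast strain, altered in DNA damage repair, compound-treated.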

[4] = NCI Yeast Anticancer Drug Screen. Data for the mgt1 strain (AID 153); details: S. cerevisiae mgt1 mutant growth inhibition, active compounds read high
Method in brief: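 Vehicle-normalized growth inhibition is determined in mgt1 yeast, a strain selected for a defined alteration in DNA repair or cell cycle control.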

[5] = NCI Yeast Anticancer Drug Screen. Data for the rad50 strain (AID 155);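 note: 0% = growth of vehicle-only cultures of the same strain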; details: S. cerevisiae rad50 strain growth inhibition, active compounds read high
Method in brief: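 Yeast carrying a defined DNA repair defect were exposed to test compounds, and growth was compared with vehicle-treated controls to give percent inhibition.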

[6] = NCI Yeast Anticancer Drug Screen. Data for the mec2-1 strain (AID 157); details: S. cerevisiae mec2-1 strain, active compounds read high
Method in brief: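 Mutant yeast (mec2-1) grown with compound; growth inhibition relative to vehicle control reported.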

[7] = NCI Yeast Anticancer Drug Screen. Data for the rad14 strain (AID 159);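 note: 0% = growth of vehicle-treated control cultures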; details: S. cerevisiae rad14 strain growth inhibition, active compounds read high
Method in brief: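 Yeast cells carrying a defined DNA-repair defect were exposed to compounds, and growth inhibition was calculated relative to vehicle-treated control cultures.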

[8] = NCI Yeast Anticancer Drug Screen. Data for the sgs1 mgt1 strain (AID 161);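 note: 0% = growth of cultures given vehicle only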; details: S. cerevisiae sgs1 mgt1 strain, active compounds read high
Method in brief: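 Percent growth inhibition was derived by comparing compound-exposed mutant yeast with vehicle-exposed cultures. The strain carries alterations in DNA damage repair.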

[9] = NCI Yeast Anticancer Drug Screen. Data for the CLN2oe strain (AID 163);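 note: 0% = growth of vehicle-only control cultures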; details: S. cerevisiae CLN2oe strain, active compounds read high
Method in brief: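 Compounds are applied to yeast harbouring a defined cell-cycle control change; reduced growth compared with vehicle-treated controls gives the value.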

[10] = NCI Yeast Anticancer Drug Screen. Data for the cln2 rad14 strain (AID 165);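 note: 0% = growth equal to vehicle treated cultures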; details: S. cerevisiae cln2 rad14 strain, active compounds read high
Method in brief: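 Readout is yeast growth inhibition versus vehicle-treated controls, using a strain with cln2 and rad14 alterations exposed to compound.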

[11] = NCI Yeast Anticancer Drug Screen. Data for the bub3 strain (AID 167); details: S. cerevisiae bub3 mutant strain, active compounds read high
Method in brief: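 Compounds were applied to a genetically altered yeast strain carrying a cell-cycle control defect. Growth inhibition was scored against vehicle-treated controls.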

[12] = NCI Yeast Anticancer Drug Screen. Data for the wt2 strain (AID 169);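 note: 0% = growth of vehicle-treated yeast cultures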; details: S. cerevisiae wt2 strain growth inhibition, active compounds read high
Method in brief: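 Against vehicle-treated controls, the growth of yeast exposed to each compound was compared, and the inhibition was recorded.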

[13] = NCI Yeast Anticancer Drug Screen. Data for the mlh1 strain (AID 171);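 note: 0% = growth of vehicle-treated control cultures of the same strain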; details: S. cerevisiae mlh1 strain growth inhibition, active compounds read high
Method in brief: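 Measured: yeast growth. Reference: vehicle-treated controls. Organism: strain with a defined alteration affecting DNA damage repair or cell cycle control, treated with compound.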

[14] = NCI Yeast Anticancer Drug Screen. Data for the sgs1 strain (AID 173);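 note: 0% = growth of vehicle-only control cultures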; details: S. cerevisiae sgs1 mutant, active compounds read high
Method in brief: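 Each compound was added to cultures of the altered yeast strain. Growth was recorded, and inhibition was derived by comparison with vehicle controls.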

[15] = NCI Yeast Anticancer Drug Screen. Data for the mlh1 rad18 strain (AID 175); details: S. cerevisiae mlh1 rad18 strain growth inhibition, active compounds read high
Method in brief: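 Genetically defined yeast (DNA repair-deficient) exposed to compounds; growth inhibition determined relative to vehicle.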

[16] = NCI Yeast Anticancer Drug Screen. Data for the rad18 strain (AID 177); details: S. cerevisiae rad18 mutant growth inhibition, active compounds read high
Method in brief: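 Vehicle-treated cultures served as the baseline for scoring compound-induced growth inhibition in DNA-repair-mutant yeast.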

[17] = at 5.0 µM (retest, dose inferred, filed as 0.5)
[18] = at 50.0 µM (retest, dose inferred, filed as 5.0)

Measured: growth inhibition

CCC1(O)C(=O)OCc2c1cc1n(c2=O)Cc2c-1nc1ccccc1c2OC (stereo not given)
inactive: [2]; at 1.2 µM 11% | [2]; at 3.7 µM 12% | [2]; at 11.0 µM 13% | [2]; at 33.0 µM 12% | [2]; at 100.0 µM 11% | [3]; at 1.2 µM 15% | [3]; at 3.7 µM 28% | [3]; at 11.0 µM 10% | [3]; at 33.0 µM 22% | [3]; at 100.0 µM 27% | [4]; at 1.2 µM -1% | [4]; at 3.7 µM 10% | [4]; at 11.0 µM 4% | [4]; at 33.0 µM 8% | [4]; at 100.0 µM -10% | [6]; at 1.2 µM 1% | [6]; at 3.7 µM 13% | [6]; [17] 54% | [6]; at 11.0 µM 28% | [6]; at 33.0 µM 41% | [6]; [18] 62% | [6]; at 50.0 µM 33.1% | [6]; at 100.0 µM 43% | [7]; at 1.2 µM 6% | [7]; at 3.7 µM 17% | [7]; at 11.0 µM 15% | [7]; at 33.0 µM 20% | [7]; at 100.0 µM 15% | [8]; [17] 31% | [8]; [18] 33% | [8]; at 50.0 µM -13.6% | [9]; at 1.2 µM -8% | [9]; at 3.7 µM 8% | [9]; at 11.0 µM 16% | [9]; at 33.0 µM 24% | [9]; at 100.0 µM 27% | [10]; [17] 19% | [10]; [18] 18% | [10]; at 50.0 µM 2.7% | [11]; at 1.2 µM -10% | [11]; at 3.7 µM -1% | [11]; [17] 6% | [11]; at 11.0 µM 0% | [11]; at 33.0 µM 0% | [11]; [18] 11% | [11]; at 50.0 µM -41.5% | [11]; at 100.0 µM -13% | [12]; at 1.2 µM 10% | [12]; at 3.7 µM -5% | [12]; at 11.0 µM -10% | [12]; at 33.0 µM 2% | [12]; at 100.0 µM -17% | [13]; at 1.2 µM 7% | [13]; at 3.7 µM 19% | [13]; at 11.0 µM 22% | [13]; at 33.0 µM 20% | [13]; at 100.0 µM 8% | [14]; at 1.2 µM 12% | [14]; at 3.7 µM 18% | [14]; at 11.0 µM 20% | [14]; at 33.0 µM 25% | [14]; at 100.0 µM 8% | [15]; [17] 43% | [15]; [18] 33%
active: [1]; at 1.2 µM 80% | [1]; at 3.7 µM 90% | [1]; at 11.0 µM 93% | [1]; at 33.0 µM 93% | [1]; at 100.0 µM 90% | [5]; at 1.2 µM 85% | [5]; at 3.7 µM 93% | [5]; [17] 94% | [5]; at 11.0 µM 94% | [5]; at 33.0 µM 94% | [5]; [18] 90% | [5]; at 50.0 µM 71.2% | [5]; at 100.0 µM 93%

C[N+](CCCl)(CCCl)Cc1cccc2cccc([N+](=O)[O-])c12
active: [1]; at 11.0 µM 74% | [1]; at 33.0 µM 92% | [1]; at 100.0 µM 94% | [3]; at 11.0 µM 80% | [3]; at 33.0 µM 95% | [3]; at 100.0 µM 96% | [5]; at 33.0 µM 90% | [5]; [18] 85% | [5]; at 50.0 µM 80.1% | [5]; at 100.0 µM 94% | [6]; at 100.0 µM 77% | [7]; at 33.0 µM 88% | [7]; at 100.0 µM 89% | [10]; [18] 78% | [10]; at 50.0 µM 74.5% | [14]; at 100.0 µM 77% | [15]; [18] 81% | [15]; at 50.0 µM 77.4% | [16]; at 11.0 µM 91% | [16]; at 33.0 µM 95% | [16]; at 100.0 µM 96%
inactive: [1]; at 1.2 µM 31% | [1]; at 3.7 µM 47% | [2]; at 1.2 µM 31% | [2]; at 3.7 µM 9% | [2]; at 11.0 µM 31% | [2]; at 33.0 µM 28% | [2]; at 100.0 µM 39% | [3]; at 1.2 µM 20% | [3]; at 3.7 µM 35% | [4]; at 1.2 µM 3% | [4]; at 3.7 µM 6% | [4]; at 11.0 µM -15% | [4]; at 33.0 µM -5% | [4]; at 100.0 µM 9% | [5]; at 1.2 µM 26% | [5]; at 3.7 µM 44% | [5]; [17] 37% | [5]; at 11.0 µM 67% | [6]; at 1.2 µM -4% | [6]; at 3.7 µM 10% | [6]; [17] 1% | [6]; at 11.0 µM 10% | [6]; at 33.0 µM 44% | [6]; [18] 56% | [6]; at 50.0 µM 47% | [7]; at 1.2 µM -9% | [7]; at 3.7 µM -1% | [7]; at 11.0 µM 32% | [8]; [17] 15% | [8]; [18] 44% | [8]; at 50.0 µM 39.2% | [9]; at 1.2 µM -8% | [9]; at 3.7 µM -10% | [9]; at 11.0 µM -17% | [9]; at 33.0 µM -13% | [9]; at 100.0 µM -6% | [10]; [17] 17% | [11]; at 1.2 µM -20% | [11]; at 3.7 µM -26% | [11]; [17] 9% | [11]; at 11.0 µM -22% | [11]; at 33.0 µM -10% | [11]; [18] 45% | [11]; at 50.0 µM 0.4% | [11]; at 100.0 µM 3% | [12]; at 1.2 µM -10% | [12]; at 3.7 µM -6% | [12]; at 11.0 µM -10% | [12]; at 33.0 µM -1% | [12]; at 100.0 µM 23% | [13]; at 1.2 µM 7% | [13]; at 3.7 µM -2% | [13]; at 11.0 µM -1% | [13]; at 33.0 µM 4% | [13]; at 100.0 µM 21% | [14]; at 1.2 µM 20% | [14]; at 3.7 µM 19% | [14]; at 11.0 µM 41% | [14]; at 33.0 µM 63% | [15]; [17] 31% | [16]; at 1.2 µM 11% | [16]; at 3.7 µM 56%

Cc1nc2ccccc2cc1C[N+]12CN3CN(CN(C3)C1)C2
active: [1]; at 100.0 µM 90% | [3]; at 100.0 µM 85% | [5]; at 50.0 µM 84% | [5]; at 100.0 µM 85%
inactive: [1]; at 1.2 µM 1% | [1]; at 3.7 µM 3% | [1]; at 11.0 µM 6% | [1]; at 33.0 µM 29% | [2]; at 1.2 µM 0% | [2]; at 3.7 µM -2% | [2]; at 11.0 µM 0% | [2]; at 33.0 µM 3% | [2]; at 100.0 µM 20% | [3]; at 1.2 µM 0% | [3]; at 3.7 µM 1% | [3]; at 11.0 µM 1% | [3]; at 33.0 µM 21% | [4]; at 1.2 µM 2% | [4]; at 3.7 µM 5% | [4]; at 11.0 µM 4% | [4]; at 33.0 µM 6% | [4]; at 100.0 µM 36% | [5]; at 1.2 µM 1% | [5]; at 3.7 µM 9% | [5]; [17] -7% | [5]; at 11.0 µM 7% | [5]; at 33.0 µM 25% | [5]; [18] 55% | [6]; at 1.2 µM 2% | [6]; at 3.7 µM 4% | [6]; [17] -2% | [6]; at 11.0 µM 5% | [6]; at 33.0 µM 10% | [6]; [18] 28% | [6]; at 50.0 µM 25.1% | [6]; at 100.0 µM 32% | [7]; at 1.2 µM -2% | [7]; at 3.7 µM 6% | [7]; at 11.0 µM 3% | [7]; at 33.0 µM 11% | [7]; at 100.0 µM 47% | [8]; [17] -6% | [8]; [18] 27% | [8]; at 50.0 µM 47.2% | [9]; at 1.2 µM 1% | [9]; at 3.7 µM 1% | [9]; at 11.0 µM 4% | [9]; at 33.0 µM 6% | [9]; at 100.0 µM 25% | [10]; [17] -30% | [10]; [18] 4% | [10]; at 50.0 µM 19.9% | [11]; at 1.2 µM 4% | [11]; at 3.7 µM 4% | [11]; [17] 6% | [11]; at 11.0 µM 1% | [11]; at 33.0 µM 2% | [11]; [18] 2% | [11]; at 50.0 µM 42% | [11]; at 100.0 µM 26%
